High-throughput results from PubChem.
HepG2 viability: HepG2 cytotoxicity, counter-screen for TGF-b inhibitors | HepG2 CAGA-GFP viability, ATP luminescence, 18 h | Potency, µM (doses to about 46.1 µM), for the others: top-dose activity change, negative = cytotoxicity, actives largely listed as cytotoxic | actives 0.76% (n = 410,000)
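CellTiter-Glo luminescence gave cytotoxicity after 18 hours at 37 degrees C. The cells were HepG2 CAGA-GFP in 1% FBS DMEM, stimulated with 500 pg/mL TGF-beta after compound addition. %Activity was normalised to no-cell wells (complete cell-killing) and DMSO (no toxicity), and curves were fitted and classified.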
TDP1 cell CPT: DT40-hTDP1 cell growth loss with CPT; chicken DT40 Tdp1-/-;hTDP1 cells + 20 nM CPT, ATP luminescence, 48 h; Potency, µM (highest dose often 46.2 µM), without a hit: at the highest dose activity change, negative = growth inhibition, usual class: inhibitors; actives 12% (n = 420,000); AID 686979; also: % is scaled to controls: 0 for no effect and ±100 for the full control effect; nearly all actives have a fitted effect of over 55% in size
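Chicken DT40 Tdp1-/- cells stably complemented with human TDP1 were seeded at 400 cells/well in medium containing 20 nM camptothecin, exposed to pin-transferred compounds, and grown at 37 °C for at least 48 hr. Viability was read as ATP luminescence.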
TDP1 cell noCPT: qHTS for Inhibitors of human tyrosyl-DNA phosphodiesterase 1 (TDP1): qHTS in cells in absence of CPT; Potency, µM (titrated, usually from 46.2 µM), without a hit: at the top dose activity change, negative = growth inhibition, usual class: inhibitors; actives 15% (n = 420,000); DT40 Tdp1-/- hTDP1 cells, no CPT, ATP luminescence, 48 h; AID 686978, 2013; also: % is scaled to controls: 0 for no effect and ±100 for the full control effect; nearly all actives have a fitted effect of over 55% in size
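Camptothecin absent (DMSO only). Human TDP1-complemented DT40 knockout cells, 400 cells/well, 37 °C for minimum 48 hr; ATP measured via CellTiter-Glo, 30 min dark incubation, luminescence.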
HT1080 IDH1KD tx: toxicity to HT-1080 IDH1 knockdown cells (counter line); AID 686971; actives 2% (n = 360,000); Potency, µM (titrated, usually from 46.1 µM), for inactives: at the top dose activity, negative = toxicity, hits mostly cytotoxic; HT-1080 IDH1 knockdown viability, ATP luminescence, 48 h;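 also: 0% = DMSO wells and -100% = cell-free medium wells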
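CellTiter-Glo luminescence after 48 h compound exposure at 37 degrees C of IDH1-knockdown HT-1080 cells in 5% FBS RPMI. %Activity scaled between DMSO wells and cell-free media wells, with curves fitted and assigned curve classes.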
TGFb SMAD3 inh: TGF-b pathway inhibition; Potency, µM (titrated, usually from 46.1 µM), for inactives: at the highest dose activity, negative = inhibition, actives largely listed as inhibitors; actives 1.2% (n = 410,000); HepG2 CAGA-GFP TGF-b/SMAD3 reporter, GFP fluorescence, 18 h; TGF-beta stimulated, 500 pg/mL final; also: % is scaled to controls: 0 for no effect and ±100 for the full control effect; nearly all actives have a fitted effect of over 65% in size
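Cell-based qHTS in HEPG2 carrying a CAGA-GFP Smad reporter; compounds added before 500 pg/mL final TGF-beta, 18 h incubation at 37 degrees C, GFP fluorescence quantified per cell by imaging cytometry.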
HT1080NT lethal: kills 2HG-producing HT-1080-NT fibrosarcoma cells | actives 1.6% (n = 360,000) | HT-1080-NT fibrosarcoma viability, CellTiter-Glo ATP luminescence, 48 h | Potency, µM (highest dose often 46.1 µM), inactives show at the highest dose activity, negative = less viability, hits mostly cytotoxic;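 also: NT is the 2HG producing partner of a matched IDH1 knockdown line; 0% = DMSO-treated cells and -100% = media-only wells without cells; nearly all actives have a fitted effect of over 55% in size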
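HT-1080-NT fibrosarcoma cells (2HG-overproducing), 750 cells/well in RPMI with 5% FBS, dosed after 2 h and incubated 48 h at 37C. CellTiter-Glo luminescence normalized to DMSO and no-cell wells; concentration-response curves fitted and classed.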
An asterisk follows results filed as active; ? = inconclusive; . = no result shown; [ ] = another dose, or the depositor's remark. Sampled rows, rich in hits. Any-hit rate of the full collection: about 17%. Calls follow the shape of the dose curve; as a rule, active = well fitted curve in the direction sought with a large enough effect; inconclusive = small, poorly fitted or top-dose-only effect, or another doubt; inactive = no such curve, though single readings can be large; an effect the other way counts as inactive or inconclusive. Potency is read from the fitted curve at half-maximal effect.

SMILES	HepG2 viability	TDP1 cell CPT	TDP1 cell noCPT	HT1080 IDH1KD tx	TGFb SMAD3 inh	HT1080NT lethal
O=C(CC1C(=O)OCC2CCCCN21)Nc1ccccc1C(F)(F)F (stereo unspecified)	-4%	2%	-14%	2%	-6%	-13%
CN1C(=O)/C(=C\C(=O)c2cccs2)c2ccccc21	-19%	13µM*	9.2µM*	?	?	10µM*
CCC(=O)Nc1cc(-c2nc3cc(C)cc(C)c3o2)ccc1C	0%	?	?	.	-8%	.
O=C(CCc1ccccc1)N1CCN(c2ccc([N+](=O)[O-])cc2)CC1	-24%	?	23µM*	-11%	?	0%
CCOc1cc(C(=O)Nc2ccc3c4c(cccc24)C(=O)N3CC)cc(OCC)c1OCC	-16%	?	23µM*	-25%	-3%	-29%
COc1ccc(N2CC(NC(=O)CCCc3ccccc3)CC2=O)cc1 (stereo unspecified)	-8%	-2%	-12%	.	0%	.
Cc1ccc(S(=O)(=O)NC(=O)C2(C)CCN2C(=O)Cc2ccc(Cl)cc2Cl)cc1 (stereo unspecified)	-33%	?	?	-5%	-9%	-10%
COc1cccc(C(=O)Nc2ccc(S(=O)(=O)Nc3cc(C)nc(C)n3)cc2)c1	-20%	-21%	-3%	11%	4%	8%
CC(=O)N1CCc2cc(S(=O)(=O)NCCC3=CCCCC3)ccc21	-4%	9.2µM*	2.6µM*	21µM*	-18%	-9%
CCN(CC)S(=O)(=O)c1ccc(C(C)NC(=O)Cc2c[nH]c3ccccc23)cc1 (stereo unspecified)	-40%	-17%	?	-28%	-8%	-22%
Cc1ccc(Nc2ccc(S(=O)(=O)N3CCOCC3)cc2[N+](=O)[O-])cc1C	7%	?	?	-1%	-14%	-4%
CC1=C(C(N)=O)C(c2cccc(C)c2)n2nc(-c3ccc(Cl)cc3)nc2N1 (stereo unspecified)	-28%	21µM*	?	.	-24%	.
COc1ccc(C)cc1N(C(=O)c1ccc(F)cc1)c1nc2ccccc2s1	14%	?	16µM*	-12%	6%	12%
CCCCC(=O)Nc1cccc(-c2nnc(-c3ccccc3)o2)c1	-20%	23µM*	23µM*	?	31%	?
Nc1nc(-c2nc3ccccc3[nH]2)cs1	-37%	23µM*	?	-9%	-1%	-13%
CC(c1ccco1)N(C(=O)c1ccc(F)cc1)c1ccccn1 (stereo unspecified)	9%	-10%	?	-4%	-12%	?
COc1cc(C(=O)O)ccc1OCc1ccncc1	2%	-3%	-1%	5%	8%	1%
CCCN1Cc2cccc(C(=O)NCCc3cccc(C)c3)c2C1=O	-27%	?	?	0%	3%	-1%
CCN(CC)CCNC(=O)c1ccc(NC(=O)c2ccc(-n3cncn3)c([N+](=O)[O-])c2)cc1	-10%	-1%	-3%	1%	?	1%
C[n+]1c(-c2ccccc2)cc2c(=Cc3ccccc3)c3ccccc3n21	-24%	0.52µM*	0.52µM*	16µM*	18µM*	?
CSc1ccc(NC(=O)NN(c2ccccc2)C2CCS(=O)(=O)C2)cc1 (stereo unspecified)	-9%	2%	-28%	-9%	-4%	1%
N/C(=N\N=C/c1ccc(Br)cc1)N/N=C\c1ccc(Br)cc1	11µM*	?	?	?	?	?
COc1ccc2nc(/N=C\N(C)C)sc2c1	-28%	-13%	-2%	9%	3%	13%
O=C(/C=C/c1ccco1)NC(=S)Nc1cccc([N+](=O)[O-])c1	5%	?	15µM*	13µM*	-3%	21µM*
CN(C)c1cc2c(cc1NC(=O)c1ccccc1Cl)n(C)c(=O)n2C	18%	?	?	-6%	?	1%
SMILES	HepG2 viability	TDP1 cell CPT	TDP1 cell noCPT	HT1080 IDH1KD tx	TGFb SMAD3 inh	HT1080NT lethal
O=C(NCc1ccncc1)c1cnn(-c2ncc3c(n2)-c2ccccc2CC3)c1C1CC1	.	10%	-8%	.	.	.
CC(C)=CC1C(C(=O)NCCc2ccccc2)C1(C)C (stereo unspecified)	3%	3%	?	2%	2%	2%
CCc1nc(SCC(=O)c2cccs2)c2oc3ccccc3c2n1	-74%	?	18µM*	-13%	-18%	0%
CCCN(CCC)S(=O)(=O)c1ccc(Cl)c([N+](=O)[O-])c1	-23%	?	15µM*	23µM*	?	?
COc1cc(CN2CC(=O)N(c3cc(Cl)ccc3C)C2=S)cc(OC)c1OC	-32%	21µM*	21µM*	-3%	?	-27%
Cc1ccc(SCC(=O)Nc2ccc3oc(-c4cccc(Cl)c4)nc3c2)cc1	-17%	?	21µM*	.	-1%	.
CCCCNCCCOc1cc(Cl)ccc1Cl	-18%	?	?	-24%	?	?
N#Cc1ccc(-c2nc3ccc(Br)cn3c2Cc2ccccc2)cc1	-32%	12µM*	9.2µM*	-11%	0%	-10%
CCc1ccccc1NC(=O)CN(C)C(=O)Cn1cnc2ccc(Cl)cc2c1=O	-56%	-11%	-15%	-7%	-13%	-3%
O=C(CCCN1C(=O)C2CCCCN2C1=O)N1CCN(c2ccc([N+](=O)[O-])cc2)CC1 (stereo unspecified)	0%	?	23µM*	-1%	-28%	-6%
O=C(NCCO)c1cn(C2CCCN(Cc3cccc(C(F)(F)F)c3)C2)nn1 (stereo unspecified)	.	-7%[9.04 µM]	-18%	.	.	.
COc1ccc(-c2c(-c3ccc(C#N)cc3)oc(=O)c3cc(OC)c(OC)cc23)cc1	-6%	?	16µM*	14%	4%	-6%
CCOc1ccc(NC(=O)CSc2nccn2C2CCCC2)cc1	-4%	-6%	?	.	0%	.
CCCCOc1ccc(NC(=S)Nc2cc(C)nc(SCCCC)n2)cc1	7%	5.8µM*	2.9µM*	23%	-1%	18%
O=C1N/C(=C/c2ccc(N3CCOCC3)o2)C(=O)N1c1ccccc1	-47%	12µM*	9.2µM*	-4%	?	?
